Among all 220,000 compounds or so, about 650 (0.3%) were called active. Cut-off read from the data, not from the text of the source: active = inhibition above about 40%; inactive = the rest. Shown is part of a subset that was picked to be rich in actives.
biological target: Coagulation factor XII (Homo sapiens) (UniProt P00748); test: coagulation factor XIIa activity inhibition – biochemical, 1536-well, primary screen (AID 800); conditions: purified FXIIa, Boc-QGR-AMC fluorogenic substrate, 2 h; at 5 µM; stronger effect = higher value;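 note: 0% = enzyme with no compound and 100% = blank without enzyme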
Sequence (P00748 20-372 limits assumed): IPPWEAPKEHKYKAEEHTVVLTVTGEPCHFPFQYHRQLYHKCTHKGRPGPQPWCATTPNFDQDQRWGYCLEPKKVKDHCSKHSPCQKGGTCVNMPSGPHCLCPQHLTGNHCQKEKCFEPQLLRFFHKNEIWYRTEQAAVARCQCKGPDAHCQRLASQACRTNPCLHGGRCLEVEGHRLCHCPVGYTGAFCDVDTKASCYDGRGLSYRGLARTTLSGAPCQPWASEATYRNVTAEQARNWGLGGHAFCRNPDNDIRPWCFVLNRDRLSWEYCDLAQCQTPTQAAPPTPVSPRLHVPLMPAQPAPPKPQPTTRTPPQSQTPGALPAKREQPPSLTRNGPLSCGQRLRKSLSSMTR
Sequence (P00748 373-615 limits assumed): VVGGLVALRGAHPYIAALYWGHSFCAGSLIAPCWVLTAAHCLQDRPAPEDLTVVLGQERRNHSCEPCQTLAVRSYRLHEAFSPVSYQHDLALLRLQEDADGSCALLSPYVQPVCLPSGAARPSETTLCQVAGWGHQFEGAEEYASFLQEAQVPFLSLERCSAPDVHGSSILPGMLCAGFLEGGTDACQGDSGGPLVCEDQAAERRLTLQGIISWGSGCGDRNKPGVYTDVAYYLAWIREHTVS

Compound | inhibition
C[C@H](NC(=O)c1nc[nH]c1C(=O)N[C@@H](C)C(=O)OC(C)(C)C)C(=O)OC(C)(C)C | 12.4% (inactive)
Oc1[nH]c2ccc(Br)cc2c1N=Nc1nn[nH]n1 | 12.3% (inactive)
Nc1ccccc1C(=O)NC1CCCCNC1=O (centres undefined) | 3.81% (inactive)
COc1ccc(Nc2ncnc3sc(-c4ccccc4)cc23)c(OC)c1 | 4.94% (inactive)
CCNc1nc(Oc2ccc(C(=O)OC)cc2)nc(N2CCOCC2)n1 | 9.71% (inactive)
C=C(C)C(=O)O[C@H]1C/C(C)=C\C(=O)/C=C(\C)[C@H](O)[C@@H]2OC(=O)C(=C)[C@@H]21 | 8.34% (inactive)
O=C(O)CCn1c(O)c(C=C2N=c3ccccc3=N2)sc1=S | 12.8% (inactive)
Nc1ccccc1Sc1cc(Cl)nnc1Cl | 12.7% (inactive)
NS(=O)(=O)c1ccc(CCNC(=O)NC2CCCCC2)cc1 | 15% (inactive)
COCCCn1c(-c2cccs2)nc2nc3ccccc3nc21 | -19.8% (inactive)
O=C(CN1C(=O)NC2(CCCCCC2)C1=O)NC1CC1 | 0.9% (inactive)
Cc1nc(=O)c(-c2ccccc2)c(C)n1-c1ccc(Br)cc1 | 7.02% (inactive)
Cc1ccc(NC(=O)Nc2cc(-c3ccccc3)nn2C)cc1Cl | -1.26% (inactive)
CCOCCn1c(-c2ccccc2)nc2ccccc21 | 9.94% (inactive)
Cc1ccc(NNC(=O)C2CCC2)cc1C | 10.5% (inactive)
CCCc1ccc(C(=O)[C@@H]2[C@@H](C(C)=O)N3c4ccc(F)cc4C=C[C@@H]3[C@@]23C(=O)Nc2ccccc23)cc1 | 8.48% (inactive)
C=C(C)C(=O)Nc1cccc(C2=NOC3(C2)C[C@H](C(N)=O)N(C(=O)C(c2ccccc2)c2ccccc2)C3)c1 (some centres undefined) | 0.36% (inactive)
COc1ccc(SCCN2CCN(CC(C)C)CCC2=O)cc1 | 7.64% (inactive)
O=C(Nc1nnc(Cc2ccc(Cl)cc2)s1)c1ccncc1 | 2.31% (inactive)
CCCc1c(C(=O)Nc2ccc(F)cc2)cnn1-c1ccccc1 | -0.53% (inactive)
Fc1ccc(-c2csc(-c3ccc(C4SCCS4)cc3)n2)cc1F | 7.1% (inactive)
CC1=NNC(=O)C1CC(=O)N/N=C/c1ccncc1 (centres undefined) | 2.75% (inactive)
COc1ccc(CNC(=O)C2CC(c3ccc(C(F)(F)F)cc3)=NO2)cc1 (centres undefined) | 7.68% (inactive)
CN(C)c1ccnc2sc3c(=O)n(Cc4ccccc4)cnc3c12 | 2.78% (inactive)

Compound | inhibition
CSCC[C@H](NC(=O)NC1CCCC1)C(=O)O | 0.35% (inactive)
Cc1cc(Cl)ccc1NNC(=O)c1snnc1C | 7.13% (inactive)
COc1ccc(Cl)cc1S(=O)(=O)N1CCC(O)(c2ccc(Cl)cc2)CC1 | 3.43% (inactive)
Cc1ccc(-n2ncc3c2ncn2nc(-c4ccco4)nc32)c(C)c1 | 14.2% (inactive)
CCOc1cc(CO)ccc1OCC(=O)N1CCCCC1 | 52.6% (active)
CCc1ccc(S(=O)(=O)NCC(O)COc2ccc(OC)cc2)cc1 (centres undefined) | 6.59% (inactive)
COCc1cc(=O)[nH]c(-c2ccc(C(F)(F)F)cc2)n1 | 8.57% (inactive)
S=c1[nH]nc(-c2cc(-c3ccccc3)n[nH]2)n1/N=C/c1c2ccccc2cc2ccccc12 | 8.1% (inactive)
COc1ccccc1C1CCN(C(=S)Nc2ccc(Br)cc2)CC1 | 3.05% (inactive)
NC(=O)CC(NC(=O)Cc1cccc2ccccc12)c1ccc(NCc2cc(F)ccc2F)c([N+](=O)[O-])c1 (centres undefined) | 3.78% (inactive)
O=c1cc(CCl)nc2scc(-c3ccccc3)n12 | 6.87% (inactive)
Nc1nc(Sc2ncccc2[N+](=O)[O-])n[nH]1 | 7.38% (inactive)
Cc1cc(C)cc(OCC(=O)O/N=C(\N)Cc2ccc([N+](=O)[O-])cc2)c1 | 0.85% (inactive)
COc1ccc2c(c1)c1ncn(Cc3ccccn3)c(=O)c1n2C | -1.96% (inactive)
COc1cc(OC)c2ccc(=O)oc2c1C(CCN1CCN(c2ccccc2)CC1)c1ccc2c(c1)OCO2 (centres undefined) | 7.95% (inactive)
Nc1nnn(CC(=O)N/N=C/c2ccc(O)cc2)n1 | 16.2% (inactive)
Cc1ccc2c(c1)nnc1nnc(SCC(=O)O)n12 | 5.33% (inactive)
O=C(Nc1cccc(S(=O)(=O)NC2=NCCC2)c1)C1CCCCC1 | 14.4% (inactive)
CN(C)/C=C/c1c(C#N)c(=O)ncn1Cc1ccccc1 | 53% (active)
O=C(O)C1CCN(C(=O)c2cc(F)cc3c2OCOC3)CC1 | 4.37% (inactive)
O=C(O)C1=C[C@H](c2cccs2)C[C@H](OCCCCO)O1 | 7.11% (inactive)
O=c1[nH]c(CSc2ccccc2)nc2c1oc1ccccc12 | 7.45% (inactive)
CCOCC(=O)Nc1sc2c(c1C(=O)OCC)CCCC2 | 5.03% (inactive)
CCOC(=O)c1cnc(COc2ccccc2Cl)[nH]c1=O | 3.67% (inactive)

Compound | inhibition
C/C=C(/C)C(=O)O[C@@H]1c2cc3c(c4c2[C@@]2(CO4)C(=O)C(OC)=C(OC)C=C2C[C@@H](C)[C@H]1C)OCO3 | 12.9% (inactive)
Cc1c(C#N)c2ncn(CC#N)c(=O)c2n1-c1ccccc1 | 7.67% (inactive)
COc1ccc2oc(N)c(C=O)c(=O)c2c1 | 8.71% (inactive)
Brc1ccc(-c2nn[nH]n2)cc1 | 12.5% (inactive)
O=C(Nc1cccnc1Oc1ncnc2cc(Cl)ccc12)c1ccc(F)cc1 | 0.47% (inactive)
COC(=O)c1cc(S(=O)(=O)N2CCC(C(N)=O)CC2)oc1C | 1.7% (inactive)
O=C(NCc1cccnc1)c1cnc2ccccc2n1 | 8.13% (inactive)
Cc1cc(NC(=O)c2cccc(N3C(=O)CCC3=O)c2)no1 | 16.7% (inactive)
O=C(NN1C(=O)C2CCCCC2C1=O)c1ccco1 (centres undefined) | 5.14% (inactive)
O=C(CS(=O)(=O)c1cn(Cc2cccc(F)c2)c2ccccc12)N1CCCCC1 | 14.4% (inactive)
CCc1nnc(NC(=O)CCC(=O)NCc2ccccc2OC)s1 | 15% (inactive)
CC(C)=CCC/C(C)=C/C(=O)O | 4.62% (inactive)
Cc1ccc(Nc2c3c(nc4ccccc24)CCC3)cc1 | 9.63% (inactive)
Cc1cc(N)n(-c2ccc(S(=O)(=O)N3CCCC3)cc2[N+](=O)[O-])n1 | 3.82% (inactive)
CCC1SC(CC)C(=O)N(CC(=O)NC2CCCCC2)C1=O (centres undefined) | 101% (active)
N#Cc1c(NCCO)ccc([N+](=O)[O-])c1NCCO | 12.3% (inactive)
C/C(=N/NC(=O)CC(=O)N/N=C(\C)c1ccc([N+](=O)[O-])cc1)c1ccc([N+](=O)[O-])cc1 | 6.83% (inactive)
Cc1cc(C)c(NC(=O)CN2C(=O)NC(Cc3ccccc3)C2=O)c(C)c1 (centres undefined) | 0.73% (inactive)
Cc1cc(-n2cnc(-c3cn(C)nc3C)n2)no1 | 11.1% (inactive)
COC(=O)c1ccc(-c2noc(CN(Cc3ccccn3)CC3CCCO3)n2)cc1 (centres undefined) | 14.6% (inactive)
Cc1nn2c(NCCN(C)C)c3c(nc2c1-c1ccccc1)CCC3 | 10.3% (inactive)
Cc1ccc(C2=C/C(=C\c3cccnc3)C(=O)O2)cc1 | 10.9% (inactive)
O=C(Cn1cnc2cc([N+](=O)[O-])ccc2c1=O)NC(=O)NCc1ccccc1 | 1.31% (inactive)
COc1cc(NC(=O)c2cncc(-c3ccc(C#N)cc3)c2)cc(C(=O)Nc2cccc(C(F)(F)F)c2)c1 | 3.5% (inactive)

Compound | inhibition
CC(NC(=S)Nc1ccc(OC(F)F)cc1)c1ccc(F)cc1 (centres undefined) | 10.5% (inactive)
CCOC(=O)c1cc(C)nc(S(C)(=O)=O)c1C#N | 2.84% (inactive)
O=C(N/N=C/c1cccc2cccnc12)[C@H]1C[C@@H]1c1ccccc1 | 8.29% (inactive)
O=C(O)C(F)(F)C(NCc1ccccc1)c1ccccc1 (centres undefined) | 18.5% (inactive)
CSc1nnc(SCc2nc3sc(C(=O)O)c(C)c3c(=O)[nH]2)s1 | 10.1% (inactive)
C=C1CCN([C@H](C(=O)NCc2cc(OC)c(OC)c(OC)c2)C(C)C)S(=O)(=O)c2ccccc21 | 4.35% (inactive)
Cc1nc(Cl)c(C#N)c2c1CCCC2 | 2.37% (inactive)
Cc1cccc(NC(=O)c2cc(N3C(=O)CCC3=O)ccc2Cl)n1 | 50.5% (active)
O=C(NCc1ccc2c(c1)OCO2)c1sccc1Br | 8.69% (inactive)
Cc1[nH]n(C)c(=O)c1C(=O)c1c(-c2c(Cl)cccc2Cl)noc1C | 2.28% (inactive)
C/C(=N/Nc1nc(-c2ccccc2)c(CC(=O)O)s1)c1ccccc1 | 10.1% (inactive)
CC(C)c1nc(SCC(=O)NC(=O)NC(C)(C)C)n[nH]1 | 12.8% (inactive)
COC(C[C@@H](O)[C@H](C)[C@H](O)COCc1ccccc1)OC | 4.52% (inactive)
O=C(COC(=O)CCc1nc2ccccc2c(=O)[nH]1)Nc1ccc(N2CCOCC2)cc1 | 1.95% (inactive)
CC1(C)CC(=O)C=C(Nc2ccccc2)C1 | 6.92% (inactive)
CN(C)C(=O)c1coc2nc3ccccc3nc12 | 7.55% (inactive)
O=C(NC1CCN(Cc2ccccc2)CC1)c1ccc(Oc2cc(Cl)cc(Cl)c2)o1 | 6.33% (inactive)
CSCC[C@H](NC(=O)CCCn1nnc2ccccc2c1=O)C(=O)O | 4.87% (inactive)
CN(C)/C=C1\C=C(c2ccccc2)OC1=O | 49.5% (active)
CCN1CC(CN(C)Cc2nc(-c3ccc(Cl)cc3)no2)CC1=O (centres undefined) | 7.51% (inactive)
Cc1cc(=O)[nH]c(S)c1C#N | -0.28% (inactive)
O=C(Nc1ccc(N2CCN(C(=O)c3ccccc3)CC2)c(Cl)c1)c1ncn[nH]1 | 7.54% (inactive)

Source: PubChem BioAssay AID800 (PCMD, 2007)
